In PubChem BioAssay AID686978 (National Center for Advancing Translational Sciences (NCATS), 2013):
Where “and” joins values, the source holds several entries; their conditions need not be identical. Identical values can stand only once. The campaign covered roughly 420,000 compounds. About 64,000 (15%) were called active. Inconclusive results (about 27%) are left out. Calls follow the shape of the dose curve; as a rule, active = well fitted inhibition curve with a large enough effect; inconclusive = small, poorly fitted or top-dose-only effect; inactive = flat fitted curve, though single readings scatter. These entries were drawn from the full list. Where a call stands in place of a potency, no number is given. Some structures have more than one record in an assay (separate samples or runs), and their calls can disagree. Numbered stars: 1 amine (or outer) side, 2 acyl side, 3 side chain; on linkers, the order of the positions; unused ones are H or OH. Bridge positions count the residues as written; N and C are the ends. Square brackets hold non-standard residues; d marks the D form. Peptide text beside a SMILES is read from it. * marks the point of attachment. X11 = NC1=N[C@@H]([C@H](N[*:1])C(=O)[*:2])C[C@H](O)N1; ΔAla(Z-3-ureido) = NC(=O)N/C=C(\N)C(=O)O; β3hOrn = NCCC[C@H](N)CC(=O)*; Dap = NC[C@H](N)C(=O)O

Assay: qHTS for Inhibitors of human tyrosyl-DNA phosphodiesterase 1 (TDP1): qHTS in cells in absence of CPT; also: nearly all actives have a fitted effect of over 55% in size
Conditions: DT40 Tdp1-/- hTDP1 cells, no CPT, ATP luminescence, 48 h; activity change, negative = growth inhibition: at 46.2 µM (top of the series)
How it was run: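 Camptothecin absent (DMSO only). Human TDP1-complemented DT40 knockout cells, 400 cells/well, 37 °C for minimum 48 hr; ATP measured via CellTiter-Glo, 30 min dark incubation, luminescence.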
Potency is read from the fitted curve at half-maximal effect.

Row | SMILES | Potency
1 | N#CCSc1ccccc1NC(=O)CN1C(=O)NC(CCc2ccccc2)C1=O (stereo not given) | inactive
2 | CCCOc1ccc(Cc2c(O)nc(SC)[nH]c2=O)cc1C | inactive
3 | O=C1NC(c2ccccc2)=NC1(Nc1ccccn1)C(F)(F)F (stereo not given) | inactive
4 | COc1ccc(CCNS(=O)(=O)c2ccc(Cl)s2)cc1OC | inactive
5 | O=C(Cn1cnc([N+](=O)[O-])n1)NCCc1ccccc1 | inactive
6 | Cc1cc(C)cc(NC(=O)C2CCN(c3nc(C)cc(C)n3)CC2)c1 | inactive
7 | CCOCCCNC(=O)C(=O)NCCCOCC | inactive
8 | O=C(CN(CC1CCCO1)C(=O)CNS(=O)(=O)c1ccccc1)NCc1ccccc1 (stereo not given) | inactive
9 | COc1ccc2c(CC(=O)N3CCc4cc(OC)c(OC)cc4C3)coc2c1 | inactive
10 | CS(=O)(=O)N(CC(=O)N1CCN(c2ccc(F)cc2)CC1)C1CCCCC1 | inactive
11 | C[n+]1cccc(C(=O)O)c1 | inactive
12 | COc1ccc(OCCCn2c(C)nc3cc(C)c(C)cc32)cc1 | 10.3 µM (active)
13 | CCOc1ccccc1NC(=O)Cn1nnc(C(=O)NCc2cccs2)c1N | 130 nM (active) and 51.7 nM (active)
14 | Cn1c(=O)c2cc(S(=O)(=O)NCCC(=O)Nc3ccc(F)cc3F)ccc2n(C)c1=O | inactive
15 | C=CCOc1ccccc1CNn1c(C)n[nH]c1=S | inactive
16 | COC(=O)C[n+]1cccc2ccccc21 | inactive
17 | Cc1cc(-c2ccc(/C=N/n3cnnc3)o2)c([N+](=O)[O-])cc1C | inactive
18 | CCc1ccc(C(=O)OCC(=O)Nc2cccc(S(=O)(=O)NC3=NCCCCC3)c2)cc1 | inactive
19 | Cc1ccc(C(=O)NCC(=O)O)cc1S(=O)(=O)N1CCCCC1 | inactive
20 | CCOC(=O)c1c(S(=O)(=O)N2CCCC(C(=O)NCc3ccc(F)cc3)C2)c(C)n(CC)c1C (stereo not given) | inactive
21 | Cc1ccccc1-c1nc(CS(=O)(=O)CC(=O)NC(C)c2ccccc2)c(C)o1 (stereo not given) | inactive and 16.4 µM (active)
22 | CN(CC#CCC(c1ccccc1)c1ccccc1)C(C)(C)C | 17.8 µM (active)
23 | Cc1cccc(CSc2nnc(Cn3c(=O)sc4ccccc43)n2C)c1 | inactive
24 | COc1cc(COCC(O)CN2CCN(Cc3ccc4c(c3)OCO4)CC2)cc(OC)c1OC (stereo not given) | inactive
25 | CCOc1ccc(N(CC(=O)Nc2ccccc2F)S(=O)(=O)c2c(C)[nH]c(=O)[nH]c2=O)cc1 | inactive

Row | SMILES | Potency
26 | CN(C)N1C(N)=C(C#N)C(c2ccc(Br)cc2)C2=C1CCCC2=O (stereo not given) | inactive
27 | COc1ccc2c(C)cc3nnnn3c2c1 | inactive
28 | COc1ccc(NC(=O)Cn2cc(C(=O)c3ccncc3)c(=O)c3cc(C)ccc32)cc1Cl | inactive
29 | COC(=O)[C@@H]1CCCN1C(=O)c1cc(COc2cccc3cccnc23)on1 | inactive
30 | O=S(=O)(c1ccccc1)c1nc(Cc2ccccc2)oc1N1CCOCC1 | inactive
31 | CC1=CC2=NC(=O)/C(=C/c3coc4ccccc4c3=O)C(=N)N2O1 | inactive
32 | CCCC(=O)N1c2ccc(-c3csc(N)n3)cc2CC1C (stereo not given) | inactive
33 | O=C(Cn1nnc(-c2ccccc2)n1)N/N=C/c1ccc(-c2ccc(Cl)cc2)o1 | inactive
34 | CCC(CC)NC(=O)CSc1nnc(-c2c[nH]c3ccccc23)o1 | inactive
35 | CC1CCCCN1CCCNc1ccc(C(CC(N)=O)NC(=O)c2ccccc2)cc1[N+](=O)[O-] (stereo not given) | inactive
36 | CCc1c(-c2ccc(F)cc2)ncn1Cc1cccc(-c2ccccc2)c1 | 11.6 µM (active)
37 | Fc1ccc(Br)cc1/C=N/n1cnnc1 | inactive
38 | O=C(CCc1ccccc1)NCc1ccc2c(c1)CCN2C(=O)c1ccccc1 | 20.6 µM (active)
39 | CCOC(=O)[C@@H]1[C@H]2COc3ccc(Br)cc3[C@H]2N2C(=O)N(c3ccc(C)cc3)C(=O)[C@@]12C | 20.6 µM (active)
40 | COc1cccc(NC(=O)CN(C)C(=O)CSC(=S)N2CCCC2)c1 | inactive
41 | CCN(CC)C(=O)CSc1nc2ccccc2o1 | inactive
42 | CCN1CCC2(CCN(Cc3cn[nH]c3-c3ccc(OC)c(F)c3)C2)C1 (stereo not given) | inactive
43 | CCCCc1ccc(NC(=O)NCc2cccnc2)cc1 | inactive
44 | COc1ccc(NC(=O)CCCN2C(=O)CCn3nc(-c4cn(C)c5ccccc45)cc32)cc1OC | 23.1 µM (active)
45 | COc1cc(=O)n2c(c1C(=O)N(C)Cc1nonc1C)CCN(C(=O)c1ccc(C)cc1C)CC2 | inactive
46 | C=CCn1c(N)cc(=O)nc1SCC(=O)Nc1cccc2ccccc12 | inactive
47 | Cc1noc(C)c1-c1ccc(C(=O)NCc2ccncc2)c2occc12 | 8.2 µM (active)
48 | NCCC[C@H](N)CC(=O)N[C@H]1CNC(=O)[C@H]([C@H]2C[C@H](O)NC(N)=N2)NC(=O)/C(=C/NC(N)=O)NC(=O)[C@H](CO)NC(=O)[C@H](CO)NC1=O (β3hOrn-[Dap]SS[ΔAla(Z-3-ureido)][X11]; lactam 1-C) | inactive
49 | CCCc1ccc(OCC(O)CN2CCN(C(=O)OCC)CC2)cc1 (stereo not given) | inactive
50 | CCC(=O)N(Cc1ccccc1)c1ccccn1 | inactive

Row | SMILES | Potency
51 | Cc1cc(=O)oc2c(C)c(OCC(=O)NCCc3ccc(S(N)(=O)=O)cc3)ccc12 | inactive
52 | CCNC(=O)C1CCCN(C(=O)c2cc(F)ccc2C)CC1 (stereo not given) | inactive
53 | COc1ccc(NC(=O)Nc2ccc3c(c2)C(=O)N([C@H](C)CO)C[C@H](C)[C@@H](CN(C)C(=O)Nc2ccc4c(c2)OCO4)O3)cc1 | inactive
54 | O=C(CN1C(=O)NC2(CCCCCC2)C1=O)NC1CC1 | inactive
55 | CC(C)(C)c1ccc(C(=O)N2CCC(C(=O)N3CCCCC3)CC2)cc1 | inactive
56 | CCOC(=O)N1CCN(C(=O)CSc2nc(C)nc3c2c(=O)n(C)c(=O)n3C)CC1 | inactive
57 | COc1ccc(OC)c(C(=O)NC(CC(N)=O)c2ccc(N3CCC(N4CCCCC4)CC3)c([N+](=O)[O-])c2)c1 (stereo not given) | inactive
58 | O=C(Nc1ccccc1C(=O)O)c1cc(S(=O)(=O)N2CCCCC2)cs1 | inactive
59 | CCCCc1nc2c(=O)[nH]c3ccccc3c2o1 | inactive
60 | CCOc1ccc(/C=C(\C#N)c2nc3ccccc3c(=O)[nH]2)cc1OC | inactive
61 | CC1CCc2c(sc3nc4n(c(=O)c23)CCS4)C1 (stereo not given) | inactive
62 | Cc1ccc(C(=O)OCc2nc(N)nc(Nc3ccccc3C)n2)cc1 | inactive
63 | CC(C)NC(=O)NCCCCCCS(C)=O (stereo not given) | inactive
64 | COc1ccc(-c2cc(NC(C)=O)c3ncc(-c4cc(OC)c(OC)c(OC)c4)n3c2)cn1 | 2.91 µM (active)
65 | Cc1ccc(C(=O)C[n+]2cc(-c3ccccc3)n3c2CCCCC3)cc1 | 3.16 µM (active) and 1.46 µM (active)
66 | O=[N+]([O-])c1cccc(C=NN=Cc2ccccc2O)c1 | inactive
67 | CC(C)C[C@H](NC(=O)N1CCn2c1nc1ccccc12)C(=O)NC1CC1 | inactive
68 | Cc1ccc(-c2nnc(SCC(=O)N/N=C/c3cccs3)n2-c2ccc(C)cc2)cc1 | 14.6 µM (active)
69 | CCCC1=Nc2cc(C(=O)NCc3ccco3)ccc2Sc2ccccc21 | 3.66 µM (active)
70 | Cc1ccc(Oc2nc3ccccc3n3c(C)nnc23)cc1 | inactive
71 | CSc1ncccc1C(=O)NC1CCCCCC1 | inactive
72 | Nc1nc(SCC(=O)N2CCN(S(=O)(=O)c3ccc(Cl)cc3)CC2)n[nH]1 | inactive
73 | Clc1ccc(-c2ncc3ccccn23)c(Cl)c1 | inactive
74 | CN(CC(=O)NCCc1ccc(S(N)(=O)=O)cc1)CC(=O)Nc1ccc(Cl)cc1 | inactive
75 | O=C(O)C1CCC(CNS(=O)(=O)c2ccc(Br)cc2)CC1 (stereo not given) | inactive

Row | SMILES | Potency
76 | CCC(=O)N1CCc2cc(Br)cc(S(=O)(=O)CCC(=O)NCc3ccccc3OC)c21 | inactive
77 | Cc1ccc(C)c(S(=O)(=O)N2CC(=O)Nc3ccccc32)c1 | inactive
78 | CNC(=O)C[C@H]1C(=O)N(Cc2ccccc2)C[C@@H]1CSC | inactive
79 | Cc1ccc(Cn2nnc3c(=O)n(CC(=O)N4CCCCC4)cnc32)cc1 | inactive
80 | COC(=O)[C@]12CCCCC=C1N(Cc1ccc3c(c1)OCO3)C(=O)[C@H](CC(=O)N1CCOCC1)C2 | inactive
81 | O=C(O)c1cc(S(=O)(=O)NC2CCCc3ccccc32)ccc1O (stereo not given) | inactive
82 | O=C1CCC(=O)N1CCOP1(=O)COc2ccccc2OC1 | inactive
83 | c1ccc2c(c1)OCC(CNc1ncnc3nc[nH]c13)O2 (stereo not given) | 13 µM (active)
84 | COCC(C)NC(=O)CSc1nc2nn(-c3ccccc3)c(=O)c-2c2n1CCCCC2 (stereo not given) | inactive
85 | CC(=O)c1ccc(Nc2nc(C(N)c3ccccc3Cl)cs2)cc1 (stereo not given) | 11.6 µM (active)
86 | O=C1c2ccccc2C(O)N1Cc1ccccc1 (stereo not given) | inactive
87 | COc1ccc(C(=O)NC(Cc2ccc(OC(=O)c3ccc(OC)cc3)cc2)C(=O)O)cc1 (stereo not given) | inactive
88 | CCc1c(C)c2ccc(OC3CCCCC3=O)cc2oc1=O (stereo not given) | inactive
89 | CCCSc1ncc(Cl)c(C(=O)Nc2c(C(=O)Nc3ccccc3)oc3ccccc23)n1 | inactive
90 | CC(C)N1CCc2c(sc(NC(=O)Cc3ccccc3)c2C#N)C1 | inactive
91 | O=C(N/N=C/c1cccnc1)c1ccc(NC(=O)c2ccc(F)cc2)cc1 | inactive
92 | C/C(=N\NC(=O)COc1ccc(C)cc1[N+](=O)[O-])c1ccc2c(c1)OCCO2 | inactive
93 | CC(=O)N1CCN(S(=O)(=O)c2cccc(C(=O)NC3CCC(C)CC3)c2)CC1 (stereo not given) | inactive
94 | Cc1[nH]n(-c2ccc([N+](=O)[O-])cc2)c(=O)c1C=NCCN1CCN(C(=O)c2ccccc2F)CC1 | 14.6 µM (active)
95 | CS(=O)(=O)c1ccc2nc(NC(=O)C3C4C=CC(C4)C3C(=O)O)sc2c1 (stereo not given) | inactive
96 | COc1ccc(C)cc1N(CC(=O)N1CCCC1)S(=O)(=O)c1ccccc1 | inactive
97 | O=C1CSC(c2cccc(F)c2)N1c1ccc(O)cc1 (stereo not given) | inactive
98 | O=C(CSc1ccc(/C=N/NC(=O)c2cccc(F)c2)o1)Nc1ccccc1 | inactive
99 | Cc1cc(NC(=O)CC(C)C)cc(-c2nc3ncccc3o2)c1O | inactive
100 | CCCCC(CCCC)c1ccc(C=Nc2ccc(/C=C/c3ccnc4ccccc34)cc2)cc1 | 11.2 µM (active)
